# Experimental data taken from PubChem BioAssay (NCI).
# The panel holds about 83,000 compounds, 20% with a hit somewhere; the sample as a whole holds those more often.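 Method: cells in 96-well plates; compound added at one concentration; 48 h incubation; percent growth measured; values under 10 scored active.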 A number with no mark means an inactive call. Active and inactive are the calls of the source.
# Columns and labels:
# Assay in all cases: NCI-60 one-dose screen, 48 h (100 = growth as untreated, 0 = no growth, -100 = all killed)
# Conditions in all cases: 10 µM unless noted
# SK-MEL-2 melanoma = tested on: SK-MEL-2 melanoma
# EKVX NSCLC = tested on: EKVX NSCLC
# SN12C renal = tested on: SN12C renal
# UO-31 renal = tested on: UO-31 renal
# TK-10 renal = tested on: TK-10 renal
# ACHN renal = tested on: ACHN renal
# CAKI-1 renal = tested on: CAKI-1 renal
# A498 renal = tested on: A498 renal
# CCRF-CEM leukemia = tested on: CCRF-CEM leukemia
# MOLT-4 leukemia = tested on: MOLT-4 leukemia
# SR leukemia = tested on: SR leukemia
# RPMI-8226 leukemia = tested on: RPMI-8226 leukemia
# OVCAR-8 ovarian = tested on: OVCAR-8 ovarian
# OVCAR-5 ovarian = tested on: OVCAR-5 ovarian
# OVCAR-4 ovarian = tested on: OVCAR-4 ovarian
# SK-OV-3 ovarian = tested on: SK-OV-3 ovarian
# IGROV1 ovarian = tested on: IGROV1 ovarian
# OVCAR-3 ovarian = tested on: OVCAR-3 ovarian
# HS 578T breast = tested on: HS 578T breast
# NCI/ADR-RES ovarian = tested on: NCI/ADR-RES ovarian
Structure (SMILES),growth (SK-MEL-2 melanoma),growth (EKVX NSCLC),growth (SN12C renal),growth (UO-31 renal),growth (TK-10 renal),growth (ACHN renal),growth (CAKI-1 renal),growth (A498 renal),growth (CCRF-CEM leukemia),growth (MOLT-4 leukemia),growth (SR leukemia),growth (RPMI-8226 leukemia),growth (OVCAR-8 ovarian),growth (OVCAR-5 ovarian),growth (OVCAR-4 ovarian),growth (SK-OV-3 ovarian),growth (IGROV1 ovarian),growth (OVCAR-3 ovarian),growth (HS 578T breast),growth (NCI/ADR-RES ovarian)
Oc1ccc(-c2nc3ccccc3s2)cc1CN(Cc1ccccn1)Cc1ccccn1,3.08% (active),5.39% (active),20.3%,-31.8% (active),2.77% (active),4.42% (active),-15.8% (active),31.9%,6.5% (active),2.86% (active),7.98% (active),13.2%,9.43% (active),40.9%,18%,7% (active),15%,26.2%,41.6%,-37.2% (active)
O=C(CCl)Nc1cc(O)c2c(c1)C(=O)c1cccc(O)c1C2=O,-49.4% (active),5% (active),-43.1% (active),-87% (active),-87.3% (active),-91.2% (active),-94% (active),-0.734% (active),-45% (active),-56.3% (active),-35.5% (active),-53.8% (active),-49.5% (active),-40% (active),-1.37% (active),17.1%,-55.6% (active),-100% (active),11.4%,19.1%
Nc1ccc(C2=NNC(=O)Cc3cc4c(cc32)OCCO4)cc1Cl,36.8%,63.9%,61.1%,61.2%,72.3%,53.3%,48.4%,56.3%,42.5%,34.8%,19.6%,56.2%,60.1%,69.7%,87.8%,57.1%,40.8%,-14.1% (active),62.2%,12%
O=c1oc2ccccc2cc1-c1cc(-c2ccc(-c3cc(-c4cc5ccccc5oc4=O)nc(-c4cc5ccccc5oc4=O)c3)cc2)cc(-c2cc3ccccc3oc2=O)n1,106%,96%,102%,88.3%,129%,100%,105%,98.1%,92.9%,86.8%,93.7%,98.2%,103%,119%,100%,94.3%,105%,110%,104%,108%
Nc1c(N)c2ccccc2c2ccccc12,106%,92.6%,99.5%,69.1%,119%,111%,89%,113%,104%,100%,94.1%,94.8%,99.1%,107%,96.5%,102%,117%,116%,104%,101%
CCCCCCCCCCCCNC(=O)N[C@H](C(=O)N[C@H]1/C=C/OCCNC(=O)/C=C/[C@H](C(C)C)NC1=O)C(C)C,66.8%,86.5%,93.6%,93.5%,97.1%,115%,96.1%,96.1%,40.6%,51.3%,29%,60.3%,96%,36.1%,50.8%,106%,45.2%,24.1%,74.2%,101%
COc1cnc2c(c1)C(=O)c1c-2n(CCCN2CCCC2)c(=O)c2cc(Cl)ccc12,65.2%,46.6%,27.5%,15.9%,39.4%,7.7% (active),42.4%,-9.2% (active),-38.1% (active),-24.4% (active),-42.9% (active),20.3%,26.1%,64.8%,45.4%,19.6%,39.4%,55%,49.1%,35.1%
Nc1ncnc2c1N=C(c1ccc3c(c1)OCO3)CC(c1ccc(Cl)cc1)N2 (stereo not given),58.1%,71.1%,93.3%,55.8%,99.7%,77.8%,74%,87%,-33.1% (active),69.4%,41.3%,18.4%,89.8%,68.5%,77.7%,78.9%,13%,103%,70.2%,60%
NS(=O)(=O)c1ccc(CCn2c(SCC(=O)N/N=C/c3ccccc3O)nc3ccccc3c2=O)cc1,14.2%,75.8%,51.3%,70.4%,70%,87.4%,60.1%,21.7%,18.7%,21.4%,19.9%,32.1%,36.9%,69.2%,83.3%,59.2%,64.4%,23.8%,37.5%,92.3%
CN(C)c1nc(-c2cccs2)n2nc(-c3ccco3)cc2n1,92.9%,80.1%,92%,57.9%,103%,96.9%,85.5%,74.1%,93.9%,97%,74.1%,73.2%,96%,99.4%,74.6%,90.2%,81.1%,101%,99.2%,93.5%
C[C@@H]1CC2C3CCC4=CC(=O)C=C[C@]4(C)[C@@]3(Cl)[C@@H](O)C[C@]2(C)[C@@]1(OC(=O)c1ccco1)C(=O)CCl (stereo not given in full),76.6%,61.5%,35.4%,30.5%,95.6%,82.4%,62.2%,99%,30%,31.5%,54.6%,55.9%,53%,83.1%,67.7%,54.1%,76.3%,89.3%,67.2%,39.9%
C=C1C(=O)O[C@H]2[C@H]1CC/C(COC(=O)NCc1c[nH]c3ccc(OC)cc13)=C\CC[C@@]1(C)O[C@@H]21,35.9%,33.9%,10.9%,-85% (active),-40.3% (active),-10.7% (active),-2.21% (active),94.1%,-7.78% (active),2.7% (active),8.82% (active),-25.8% (active),21.3%,45.2%,19.9%,68.3%,-21.7% (active),-84.2% (active),61.8%,73.1%
C#CCNc1nc(NCCNC(=O)CCl)nc(N(C)CCCCc2ccccc2)n1,98.9%,102%,77.1%,82.4%,97.7%,100%,95.2%,99.2%,23.8%,43.3%,62.1%,89.2%,101%,109%,96.6%,101%,78.9%,94.3%,94.2%,102%
COc1ccc2[nH]cc(C3(c4c[nH]c5ccc(OC)cc45)C(=O)Nc4ccc(Cl)cc43)c2c1,90.7%,43.5%,91.8%,46.3%,107%,76%,62.2%,73.8%,15.8%,5.75% (active),7.95% (active),36.4%,90.4%,89.1%,79.6%,93.4%,50%,61.9%,65.4%,90.1%
